FLuc counter = inhibits or activates purified firefly luciferase, miR-21 counter-screen; P08659; purified FLuc, Km substrates, luminescence inhibition; Potency, µM (highest dose often 57.5 µM), without a hit: top-dose activity change, negative = inhibition, actives largely listed as inhibitors; 360,000 tested, 6.9% active;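 further: plate controls were vehicle for no effect and reference inhibitor for full effect; nearly all actives have a fitted effect of over 55% in size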
Target sequence (P08659 whole entry, looked up): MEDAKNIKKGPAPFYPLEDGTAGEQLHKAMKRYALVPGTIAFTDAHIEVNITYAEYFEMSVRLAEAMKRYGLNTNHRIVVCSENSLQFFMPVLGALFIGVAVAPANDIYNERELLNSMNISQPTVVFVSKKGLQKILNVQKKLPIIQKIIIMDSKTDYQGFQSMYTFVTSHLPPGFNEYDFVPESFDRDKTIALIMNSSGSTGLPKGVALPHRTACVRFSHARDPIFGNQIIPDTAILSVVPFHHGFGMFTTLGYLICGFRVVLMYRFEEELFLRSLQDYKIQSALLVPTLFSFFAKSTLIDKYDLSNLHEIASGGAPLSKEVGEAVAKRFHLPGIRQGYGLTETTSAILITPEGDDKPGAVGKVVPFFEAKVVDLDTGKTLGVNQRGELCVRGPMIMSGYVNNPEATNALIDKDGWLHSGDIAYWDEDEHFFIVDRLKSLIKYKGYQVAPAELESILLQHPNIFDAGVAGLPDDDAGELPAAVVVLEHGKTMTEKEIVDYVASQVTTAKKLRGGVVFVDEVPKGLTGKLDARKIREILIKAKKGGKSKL
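Biochemical qHTS of compounds, final roughly 60 µM downward over six points, against 10 nM purified firefly luciferase using Km concentrations of substrates (10 uM D-luciferin, 10 uM ATP) in Tris acetate pH 7.5 buffer; luminescence output.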
SMN2 splice up = enhancers of SMN2 splice variant expression; HEK293 SMN2-luciferase splicing reporter, luminescence, 30-36 h; Potency, µM (titrated, usually from 46.1 µM), for inactives: top-dose activity change, positive = activation, actives largely listed as activators; 210,000 tested, 2.8% active; AID 1458; further: % of control where 0% means no effect; nearly all actives have a fitted effect of over 55% in size
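HEK293 cells carry an SMN2 minigene-luciferase reporter in which exon 7 inclusion puts luciferase in frame. Cells were seeded at 2000 cells/well, attached for 10-12 hours, then exposed to compounds for 30-36 hours at 37C before ONE-Glo luminescence.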
ELG1 genotox = induces genotoxicity in HEK293T cells with luciferase-tagged ELG1 | Potency, µM (highest dose often 46 µM), inactives show at the highest dose activity change, positive = activation, usual class: activators | 330,000 tested, 1.3% active | HEK293T ELG1-luciferase reporter, luminescence, 16 h; further: % of control where 0% means no effect; nearly all actives have a fitted effect of over 60% in size
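HEK293T cells expressing luciferase-tagged ELG1 were exposed to compound or DMSO vehicle for 16 hr at 37 °C and 5% CO2. Luciferase activity was then measured with ONE-Glo after 30 min at room temperature.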
Rab9 prom act = activators of Rab9 promoter; Potency, µM (doses to about 9.22 µM), inactives show at the top dose activation, negative = inhibition, usual class: activators; Huh7 Rab9 promoter-luciferase reporter, luminescence, 24 h; 320,000 tested, 2.8% active; further: % of control where 0% means no effect; nearly all actives have a fitted effect of over 60% in size
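Huh7 cells stably carrying a Rab9 promoter-luciferase reporter, 1500 cells per well in OP-MEM I with 10% FBS, treated with compound 24 hours at 37C. Luciferase activity read by luminescence after 10 minutes with Amplite reagent.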
ELG1 repair inh = inhibitors of ELG1-dependent DNA repair in HEK293T cells; Potency, µM (top dose mostly 46.1 µM), without a hit: top-dose activity change, negative = inhibition, usual class: inhibitors; 330,000 tested, 2.3% active; HEK293T ELG1-luciferase reporter, luminescence, 16 h; DNA damage induced by 5-fluorouridine; AID 504467; further: on the % scale 0 is the no-effect control and ±100 the full control effect; nearly all actives have a fitted effect of over 55% in size
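Step one: seed 2,000 cells per well. Step two: pin-transfer compound or DMSO alongside 5-fluorouridine. Step three: incubate 16 hr, 37 °C, 5% CO2. Step four: add ONE-Glo, wait 30 min, read luminescence.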
NPC1 promoter act = NPC1 promoter activation. Huh7 NPC1 promoter luciferase reporter, 24 h. Potency, µM (series often up to 9.22 µM), for inactives: at the highest dose activation, most hits filed as activators. 320,000 tested, 2.4% active. AID 485313; further: % of control where 0% means no effect; nearly all actives have a fitted effect of over 60% in size
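Luciferase expression driven by the NPC1 promoter was measured in stably transfected Huh7 cells after a 24 h compound incubation, using a luciferase reagent and a luminescence read.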
The depositor's hits bear a star; [ ] = another dose, or the depositor's remark. Sampled rows, rich in hits. Any-hit rate of the full collection: about 9.2%. The call rests on the fitted dose curve; in most records, active means well fitted curve in the direction sought with a large enough effect; inconclusive means small, poorly fitted or top-dose-only effect, or another doubt; inactive means no such curve, though single readings can be large; an effect the other way counts as inactive or inconclusive. Potency means the concentration at half of the fitted maximal effect.

What do the screens show for `C[C@@H]1Cc2ccccc2N1NC(=O)c1ccc(Cl)c(S(N)=O)c1` (stereo not given in full)?
SMN2 splice up: -10%[20.6 µM]

Results for Brc1ccc(C=Nc2ccc(Nc3ccccc3)cc2)s1 ?
FLuc counter: 24µM*; SMN2 splice up: 17%; ELG1 genotox: 7%; Rab9 prom act: -4%; ELG1 repair inh: inconclusive; NPC1 promoter act: -11%

Results for O=C(OCn1ncc(Br)c(Br)c1=O)c1c(F)cccc1F ?
FLuc counter: 5%; ELG1 genotox: inconclusive; Rab9 prom act: -54%; ELG1 repair inh: 9.2µM*; NPC1 promoter act: -36%

What do the screens show for `O=C(c1ccc(S(=O)(=O)N2CCOCC2)cc1)N1CCOCC1`?
FLuc counter: -1%; ELG1 genotox: -2%; Rab9 prom act: -4%; ELG1 repair inh: -14%; NPC1 promoter act: -1%

Results for CCN(CC)c1ccc(N=Cc2ccc([N+](=O)[O-])o2)cc1 ?
FLuc counter: 6.7µM*; SMN2 splice up: -15%; ELG1 genotox: -2%; Rab9 prom act: 22%; ELG1 repair inh: 6%; NPC1 promoter act: 14%

How did CC(OC(=O)Cn1cnc2ccccc2c1=O)C(=O)NCc1ccccc1 (stereo not given) do in these assays?
FLuc counter: -1%; ELG1 genotox: 0%; Rab9 prom act: -7%; ELG1 repair inh: 7%; NPC1 promoter act: -2%

What do the screens show for `O=C(/C=C/c1c(F)cccc1Cl)Nc1cccnc1`?
FLuc counter: 3.8µM*; ELG1 genotox: 2.3µM*; Rab9 prom act: 4µM*; ELG1 repair inh: inconclusive; NPC1 promoter act: 1.6µM*

What do the screens show for `COc1ccccc1N(Cc1ccccc1)S(=O)(=O)c1cccc(C(=O)Nc2cc(C)ccn2)c1`?
FLuc counter: 0.67µM*; ELG1 genotox: inconclusive; Rab9 prom act: inconclusive; ELG1 repair inh: inconclusive; NPC1 promoter act: inconclusive

How did CC(C)COc1ccc(-c2nnc(-c3ccncc3)o2)cc1 do in these assays?
FLuc counter: 3.4µM*; SMN2 splice up: 19%; ELG1 genotox: 15%; Rab9 prom act: 0.63µM*; ELG1 repair inh: inconclusive; NPC1 promoter act: 1.1µM*

What do the screens show for `O=C(NCc1ccccc1)Nc1cccn(Cc2ccc(Cl)cc2)c1=O`?
FLuc counter: inconclusive; ELG1 genotox: -1%; Rab9 prom act: -29%; ELG1 repair inh: 9%; NPC1 promoter act: -11%

What do the screens show for `Cc1cc(Nc2cc(Cl)ccc2C)n2nc(Cc3ccccc3)nc2n1`?
FLuc counter: 0%; SMN2 splice up: 10%

What do the screens show for `Cc1ccc(/C=C/C(=O)N2CCC(c3nc4ccccc4o3)CC2)cc1`?
FLuc counter: 11µM*

What do the screens show for `Cc1cc(C)n(S(=O)(=O)c2ccc(C)c(C)c2)n1`?
FLuc counter: -2%; ELG1 genotox: -1%; Rab9 prom act: 6%; ELG1 repair inh: 10%; NPC1 promoter act: -2%

How did Cc1c(/C=C/C(=O)c2ccc(Cl)s2)cnn1C do in these assays?
FLuc counter: 1.5µM*; SMN2 splice up: 9%; ELG1 genotox: inconclusive; Rab9 prom act: inconclusive; ELG1 repair inh: inconclusive; NPC1 promoter act: inconclusive

How did COc1ccc(C(=O)O/N=C2\CCS(=O)(=O)c3sccc32)cc1 do in these assays?
FLuc counter: 1.9µM*; ELG1 genotox: 4%; Rab9 prom act: -4%; ELG1 repair inh: 13%; NPC1 promoter act: -4%

What do the screens show for `COc1cccc(CNC(=O)Cn2cc3c(n2)-c2c(oc(C(=O)N4CCCC4)c2C)CC3)c1OC`?
FLuc counter: -3%

How did Clc1ccc(-c2nsc(N3CCOCC3)n2)c(Cl)c1 do in these assays?
FLuc counter: 4.3µM*; ELG1 genotox: 3.3µM*; Rab9 prom act: 1µM*; ELG1 repair inh: inconclusive; NPC1 promoter act: 0.79µM*

Results for COc1ccc(OCc2cc(C(=O)N(Cc3nccn3C)C(C)C)no2)c2ccccc12 ?
FLuc counter: 13µM*; ELG1 genotox: 13%; Rab9 prom act: 3.2µM*; ELG1 repair inh: inconclusive; NPC1 promoter act: inconclusive

What do the screens show for `Cc1cccc(OCC(=O)O/N=C(\N)c2ccc(Cl)cc2)c1`?
FLuc counter: -18%; SMN2 splice up: -13%; ELG1 genotox: 1%; Rab9 prom act: 3%; ELG1 repair inh: 12%; NPC1 promoter act: -6%

What do the screens show for `CC1=CC(C)(C)Nc2ccc(OC(=O)c3cccnc3)cc21`?
FLuc counter: -16%; SMN2 splice up: -7%; ELG1 genotox: 7%; Rab9 prom act: 4%; ELG1 repair inh: 0%; NPC1 promoter act: -10%

How did CCOc1ccc(CN(CCc2ccc3c(c2)OCO3)Cc2cc(OC)cc(OC)c2)cc1 do in these assays?
FLuc counter: -1%; SMN2 splice up: -24%

How did CCc1ccccc1NC(=O)CN1CCCN(Cc2cc(C)ccc2C)S1(=O)=O do in these assays?
FLuc counter: -3%

What do the screens show for `COc1cc(Cl)c(C)cc1NC(=O)CCN1C(=O)NC(C)(C)C1=O`?
FLuc counter: 0%; ELG1 genotox: 0%; Rab9 prom act: -2%; ELG1 repair inh: 17%; NPC1 promoter act: 5%

How did O=C(NC1CCCCCC1)C(=S)NC1CCCCC1 do in these assays?
FLuc counter: 5.4µM*; SMN2 splice up: -36%; ELG1 genotox: inconclusive; Rab9 prom act: -4%; ELG1 repair inh: inconclusive; NPC1 promoter act: 2.5µM*

Results for NC(=O)c1c(NC(=O)c2ccncc2)sc2c1CCCC2 ?
FLuc counter: 11µM*; SMN2 splice up: -80%; ELG1 genotox: 5%; Rab9 prom act: inconclusive; ELG1 repair inh: 11%; NPC1 promoter act: inconclusive

What do the screens show for `CCCC1CCC(C(=O)n2nc(N)c3cc4ccc(OC)cc4nc32)CC1` (stereo not given)?
FLuc counter: -1%; SMN2 splice up: -12%; ELG1 genotox: -10%; Rab9 prom act: -2%; ELG1 repair inh: 5.8µM*; NPC1 promoter act: 0%

Results for COc1cccc(C(=O)Nc2ccc3c(c2)C(=O)N(CC2CCCO2)C3=O)c1 (stereo not given) ?
FLuc counter: 9.5µM*; ELG1 genotox: -9%; Rab9 prom act: 25%; ELG1 repair inh: inconclusive; NPC1 promoter act: 23%

What do the screens show for `CCc1ccc(NC(=O)CSc2nc3n[nH]c(C)c3c(=N)n2-c2cccc(OC)c2)cc1`?
FLuc counter: -1%; SMN2 splice up: 1%; ELG1 genotox: 3%; Rab9 prom act: -6%; ELG1 repair inh: 10µM*; NPC1 promoter act: -7%
